Assay results taken from PubChem BioAssay.
Active and inactive are the calls of the source.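 Rule for the calls: active = thallium flux through the channel raised or lowered by more than 3 SD from vehicle-only wells, actives on both sides; inactive = the rest.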

How the values were obtained:
Assay in all cases: modulators of BK channel variants, profiling panel, selectivity assay, cell-based, U2OS BacMam, thallium flux, beta subunits (AID 1259406);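 note: initial slope of Thallos dye fluorescence rise after thallium is added; log ratio against the mean of 0.3% DMSO vehicle wells on the same plate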
F380Y = settings: at 30 µM
F380Y/beta1 = settings: at 30 µM
F380Y/beta2Delta = settings: at 30 µM
F380Y/beta4 = settings: at 30 µM
[1] = biological target: Calcium-activated potassium channel subunit alpha-1 (Homo sapiens) + Leucine-rich repeat-containing protein 26 (Homo sapiens) (UniProt Q12791+Q2I0M4); settings: F380Y/Slo1WT/gamma1, at 30 µM
R275C = settings: at 30 µM
R275C/beta1 = settings: at 30 µM
R275C/beta2Delta = settings: at 30 µM
R275C/beta4 = settings: at 30 µM
R275C/Slo1WT/beta2 = settings: at 30 µM

Measured: log fold change Tl+ flux

Calcium-activated potassium channel subunit alpha-1 (Homo sapiens) + Leucine-rich repeat-containing protein 26 (Homo sapiens), sequence (Q2I0M4 whole entry, looked up, one chain of several): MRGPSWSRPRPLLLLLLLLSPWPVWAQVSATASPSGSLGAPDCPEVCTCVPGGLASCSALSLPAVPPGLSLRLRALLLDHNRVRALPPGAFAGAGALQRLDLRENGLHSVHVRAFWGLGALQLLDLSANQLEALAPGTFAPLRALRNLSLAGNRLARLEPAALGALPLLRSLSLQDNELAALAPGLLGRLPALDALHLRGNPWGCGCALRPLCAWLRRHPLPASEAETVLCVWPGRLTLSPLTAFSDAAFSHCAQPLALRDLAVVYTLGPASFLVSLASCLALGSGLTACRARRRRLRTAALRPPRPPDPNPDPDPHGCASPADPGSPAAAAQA

Cc1c(Br)sc2sc(-c3ccnc(SCc4ccccc4)n3)c(C)c12
inactive: F380Y -0.00256 | F380Y/beta1 -0.0227 | F380Y/beta2Delta -0.00739 | F380Y/beta4 -0.0356 | [1] 0.0451 | R275C -0.000555 | R275C/beta1 -0.0282 | R275C/beta2Delta 0.0157 | R275C/beta4 -0.00767 | R275C/Slo1WT/beta2 -0.00994

O=C(NCc1ccc2c(c1)OCO2)C1CCN(C(=O)OCc2ccccc2)CC1
inactive: F380Y 0.035 | F380Y/beta2Delta -0.059 | F380Y/beta4 -0.064 | [1] 0.019 | R275C 0.0676 | R275C/beta1 0.0117 | R275C/beta2Delta -0.0269 | R275C/beta4 -0.0162 | R275C/Slo1WT/beta2 0.0194
active: F380Y/beta1 -0.0838

Cc1ccc(C(=O)CC(=CC(=C(C#N)c2ccc([N+](=O)[O-])cc2)c2ccc(C)cc2)c2ccccc2)cc1
inactive: F380Y 0.00161 | F380Y/beta1 0.0132 | F380Y/beta2Delta -0.0182 | F380Y/beta4 -0.0433 | [1] -0.0481 | R275C -0.0132 | R275C/beta1 -0.025 | R275C/beta2Delta -0.0508 | R275C/beta4 -0.0482 | R275C/Slo1WT/beta2 -0.0297

CS(=O)(=O)C(C#N)=NNc1ccc(OC(F)(F)F)cc1
inactive: F380Y 0.0798 | F380Y/beta2Delta 0.0975 | F380Y/beta4 0.0278 | [1] 0.0802 | R275C 0.0522 | R275C/beta1 0.0751 | R275C/beta4 0.0407 | R275C/Slo1WT/beta2 -0.0347
active: F380Y/beta1 0.148 | R275C/beta2Delta 0.119

O=C(O)CCSc1ccc2ccccc2c1
inactive: F380Y -0.00784 | F380Y/beta1 0.0347 | F380Y/beta2Delta -0.0447 | F380Y/beta4 0.0271 | [1] -0.000304 | R275C 0.0461 | R275C/beta1 0.0425 | R275C/beta2Delta -0.00975 | R275C/beta4 -0.0121 | R275C/Slo1WT/beta2 0.000781

O=C(CNc1cc(C(F)(F)F)cc(C(F)(F)F)c1)c1ccc(Cl)cc1
inactive: F380Y -0.0386 | F380Y/beta1 0.0507 | F380Y/beta2Delta -0.00515 | F380Y/beta4 -0.0229 | [1] -0.0851 | R275C 0.0058 | R275C/beta1 0.0119 | R275C/beta2Delta 0.000503 | R275C/beta4 0.0102 | R275C/Slo1WT/beta2 0.0351

CC(=O)c1sc(SCc2ccc(Cl)cc2)c2c1CC(C)(C)CC2=O
active: F380Y/beta4 -0.123
inactive: F380Y -0.0184 | F380Y/beta1 0.0319 | F380Y/beta2Delta 0.0184 | [1] -0.0796 | R275C 0.014 | R275C/beta1 -0.034 | R275C/beta2Delta -0.0422 | R275C/beta4 0.00684 | R275C/Slo1WT/beta2 0.00246

CC12CCC(c3c1nn(-c1ccccc1)c3C(F)(F)F)C2(C)C (stereo not given)
inactive: F380Y 0.0382 | F380Y/beta1 0.00752 | F380Y/beta2Delta 0.00374 | F380Y/beta4 0.00603 | [1] 0.00466 | R275C 0.00439 | R275C/beta1 -0.0295 | R275C/beta2Delta 0.0124 | R275C/beta4 -0.0271 | R275C/Slo1WT/beta2 -0.0353

Cc1nn(C)c(NCc2cccs2)c1[N+](=O)[O-]
inactive: F380Y 0.0023 | F380Y/beta1 0.00245 | F380Y/beta2Delta 0.0628 | F380Y/beta4 0.018 | [1] 0.0148 | R275C -0.00626 | R275C/beta1 -0.0048 | R275C/beta2Delta 0.028 | R275C/beta4 -0.0356 | R275C/Slo1WT/beta2 -0.0229

CC1(C)CCc2cc(C=NNC(=O)c3cccc(Cl)c3Cl)ccc2O1
inactive: F380Y -0.00742 | F380Y/beta1 0.0223 | F380Y/beta2Delta -0.00817 | F380Y/beta4 0.0599 | [1] 0.0181 | R275C -0.00408 | R275C/beta1 0.0163 | R275C/beta2Delta -0.000312 | R275C/beta4 -0.0646 | R275C/Slo1WT/beta2 0.00986

COC(=O)C(C#N)=CN(C)C
inactive: F380Y 0.0153 | F380Y/beta1 0.000638 | F380Y/beta2Delta 0.00933 | F380Y/beta4 0.0217 | [1] -0.0293 | R275C 0.0113 | R275C/beta1 0.0127 | R275C/beta2Delta 0.0244 | R275C/beta4 -0.00979 | R275C/Slo1WT/beta2 -0.0171

N#Cc1cccc(CSc2ncnc(N)n2)c1
inactive: F380Y 0.00879 | F380Y/beta1 0.0215 | F380Y/beta2Delta 0.00942 | F380Y/beta4 -0.00378 | [1] 0.019 | R275C 0.0199 | R275C/beta1 -0.0244 | R275C/beta2Delta 0.0122 | R275C/beta4 0.019 | R275C/Slo1WT/beta2 0.00642

Cc1ccccc1C=C1N=C(c2ccccc2)OC1=O
inactive: F380Y -0.012 | F380Y/beta1 0.0199 | F380Y/beta2Delta 0.0497 | F380Y/beta4 -0.0336 | [1] -0.00351 | R275C -0.000743 | R275C/beta1 0.036 | R275C/beta2Delta 0.0102 | R275C/beta4 0.00185 | R275C/Slo1WT/beta2 0.0353

CC(=O)Nc1ccc(S(=O)(=O)C[N+](=O)[O-])cc1
inactive: F380Y -0.0207 | F380Y/beta1 -0.00968 | F380Y/beta2Delta 0.0255 | F380Y/beta4 -0.00689 | [1] 0.00333 | R275C -0.0177 | R275C/beta1 -0.00122 | R275C/beta2Delta 0.0327 | R275C/beta4 -0.0178 | R275C/Slo1WT/beta2 -0.0147

Cc1ccc(NC(=S)NCCO)cc1
inactive: F380Y 0.021 | F380Y/beta1 0.0481 | F380Y/beta2Delta 0.0272 | F380Y/beta4 -0.0116 | [1] -0.000511 | R275C 0.0409 | R275C/beta1 -0.0306 | R275C/beta2Delta -0.0145 | R275C/beta4 0.0201 | R275C/Slo1WT/beta2 0.0248

O=C(Nc1c(S(=O)(=O)c2ccccc2)csc1Br)c1ccccc1Cl
inactive: F380Y -0.0373 | F380Y/beta1 0.0138 | F380Y/beta2Delta -0.0509 | F380Y/beta4 0.0338 | [1] 0.0104 | R275C -0.0217 | R275C/beta1 0.0155 | R275C/beta2Delta -0.0307 | R275C/beta4 0.00756 | R275C/Slo1WT/beta2 0.0177

COC(=O)c1ccc(S(=O)(=O)NNc2ncnc3cc(C(C)(C)C)sc23)n1C
inactive: F380Y 0.00239 | F380Y/beta1 0.00797 | F380Y/beta2Delta 0.0347 | F380Y/beta4 0.0667 | [1] 0.00885 | R275C 0.0131 | R275C/beta1 -0.027 | R275C/beta2Delta 0.00378 | R275C/beta4 -0.0156 | R275C/Slo1WT/beta2 0.0399

CSC(=S)NNC(=O)c1ccc(C(F)(F)F)cc1
inactive: F380Y 0.0858 | F380Y/beta2Delta 0.0998 | [1] 0.1 | R275C/beta2Delta 0.0788
active: F380Y/beta1 0.233 | F380Y/beta4 0.29 | R275C 0.134 | R275C/beta1 0.158 | R275C/beta4 0.305 | R275C/Slo1WT/beta2 0.232

Cc1nc2ccc(C(=O)O)cc2[nH]1
inactive: F380Y 0.0381 | F380Y/beta1 0.0177 | F380Y/beta2Delta 0.0131 | F380Y/beta4 0.0015 | [1] 0.0154 | R275C 0.0142 | R275C/beta1 0.0541 | R275C/beta2Delta 0.0118 | R275C/beta4 -0.00127 | R275C/Slo1WT/beta2 0.0354

Cc1nc(-c2ccccc2)sc1C(=O)NC(=O)c1ccccc1O
active: [1] 0.146
inactive: F380Y 0.0264 | F380Y/beta1 0.0766 | F380Y/beta2Delta 0.0338 | F380Y/beta4 0.00645 | R275C 0.0501 | R275C/beta1 0.0519 | R275C/beta2Delta 0.07 | R275C/beta4 0.078 | R275C/Slo1WT/beta2 0.011

O=C(Nc1ccc(Cl)cc1)c1cnccc1C(F)(F)F
inactive: F380Y 0.0622 | F380Y/beta1 0.0187 | F380Y/beta2Delta 0.066 | F380Y/beta4 0.0347 | [1] -0.0423 | R275C 0.0193 | R275C/beta1 0.0288 | R275C/beta2Delta -0.00135 | R275C/beta4 0.0311 | R275C/Slo1WT/beta2 -0.0457

COC(=O)c1cc(-c2nc(-c3ccc(Cl)cc3Cl)cs2)c(SC)s1
inactive: F380Y -0.0122 | F380Y/beta1 -0.00509 | F380Y/beta2Delta 0.0439 | F380Y/beta4 0.00731 | [1] 0.00703 | R275C -0.00909 | R275C/beta1 -0.0387 | R275C/beta2Delta 0.0331 | R275C/beta4 -0.0197 | R275C/Slo1WT/beta2 -0.00912

CC(=O)Nc1ccc(OCC(=O)N2CCN(c3ncc(C(F)(F)F)cc3Cl)CC2)cc1
inactive: F380Y 0.046 | F380Y/beta1 0.0214 | F380Y/beta2Delta 0.00987 | [1] 0.039 | R275C 0.0368 | R275C/beta1 0.00256 | R275C/beta2Delta 0.0353 | R275C/beta4 0.0246 | R275C/Slo1WT/beta2 0.0473
active: F380Y/beta4 0.125

O=C(NCCSCc1ccco1)c1cncc(Br)c1
inactive: F380Y 0.0566 | F380Y/beta1 -0.00628 | F380Y/beta2Delta 0.00549 | F380Y/beta4 0.0375 | [1] 0.0375 | R275C -0.0119 | R275C/beta1 0.0315 | R275C/beta2Delta 0.0453 | R275C/beta4 -0.016 | R275C/Slo1WT/beta2 0.024

O=C(Nc1ccccc1)OCc1cc(-c2ccccc2)c(C(F)(F)F)s1
active: F380Y/beta4 -0.21 | [1] -0.173 | R275C -0.0877 | R275C/beta1 -0.141
inactive: F380Y -0.0321 | F380Y/beta1 -0.0201 | F380Y/beta2Delta -0.0141 | R275C/beta2Delta 0.0124 | R275C/beta4 -0.0566 | R275C/Slo1WT/beta2 -0.0586

CCc1cc(C(=O)c2ccc(OC)cc2)c(NC(=O)CN2CCN(C)CC2)s1
inactive: F380Y -0.0314 | F380Y/beta1 -0.0083 | F380Y/beta2Delta -0.00202 | F380Y/beta4 -0.0121 | [1] 0.0213 | R275C -0.0119 | R275C/beta1 -0.00614 | R275C/beta2Delta 0.00802 | R275C/beta4 0.0372 | R275C/Slo1WT/beta2 -0.00941
